Laboratory results: PubChem BioAssay (NCI)
About 83,000 compounds went through this panel and 20% of them were active in at least one assay; those are over-represented in the sample as a whole.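 A percent growth of 40 corresponds to 60% growth inhibition; 0 means no net growth; -100 means all cells died. Active threshold: below 10.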 Calls of active or inactive are those of the source.

Assays:
Assay in all cases: NCI-60 one-dose screen, 48 h (100 = growth as untreated, 0 = no growth, -100 = all killed)
Details in all cases: 10 µM unless noted
[1] = tested on: NCI-H23 lung
[2] = tested on: NCI-H226 lung
[3] = tested on: NCI-H322M lung
[4] = tested on: HOP-62 NSCLC
[5] = tested on: NCI-H460 lung
[6] = tested on: HOP-92 NSCLC
[7] = tested on: NCI-H522 lung
[8] = tested on: A549/ATCC NSCLC
[9] = tested on: 786-0 renal
[10] = tested on: COLO 205 colon
[11] = tested on: DU-145 prostate
[12] = tested on: MALME-3M melanoma
[13] = tested on: MDA-MB-231 breast
[14] = tested on: RXF 393 renal
[15] = tested on: SF-268 CNS
[16] = tested on: SF-295 CNS
[17] = tested on: SF-539 CNS
[18] = tested on: UACC-257 melanoma
[19] = tested on: M14 melanoma

Measured: growth

O=C1/C=C/[C@@H](O)[C@@H]2C[C@@H](O)C[C@H]2/C=C/CCC[C@H](CCc2cccc3ccccc23)O1
inactive: [3] 25.2% | [4] 21.8% | [5] 12.2% | [6] 46.5% | [8] 19.3% | [11] 19% | [15] 16.6% | [17] 21.7% | [18] 26.1%
active: [1] -36% | [2] -62% | [7] -25.8% | [9] -44.7% | [10] -91.9% | [12] -17.7% | [13] -41.2% | [14] -30.9% | [16] 7.76% | [19] 5.14%

COc1ccc(/C=C/c2nc(Nc3ccc(Cl)cc3)c3ccccc3n2)cc1
inactive: [1] 73.1% | [2] 71.1% | [3] 44.3% | [4] 69% | [5] 18.2% | [6] 63.5% | [7] 69.3% | [8] 35% | [9] 36.9% | [10] 63.1% | [11] 50.2% | [12] 94.6% | [13] 38.2% | [14] 56.6% | [15] 54.3% | [16] 72.6% | [17] 90.9% | [18] 92.2% | [19] 34.3%

Cc1cc2c(c(C)c1Cl)C(=O)/C(=C/c1ccc(O)c(O)c1)O2
inactive: [1] 94.6% | [2] 92.9% | [3] 104% | [4] 90.5% | [5] 99.9% | [6] 90.2% | [7] 87.3% | [8] 97.8% | [9] 107% | [10] 114% | [11] 109% | [12] 111% | [13] 91.3% | [14] 113% | [15] 108% | [16] 103% | [17] 100% | [18] 97.7% | [19] 95.2%

OC(c1ccc(F)c(C(F)(F)F)c1)c1cnccc1NC1CCCCC1 (centres undefined)
active: [10] -60.8%
inactive: [1] 51.7% | [2] 78.1% | [3] 89.5% | [4] 85.8% | [5] 69.5% | [6] 40.2% | [7] 67.1% | [8] 69.9% | [9] 63.6% | [11] 90.2% | [12] 71.8% | [13] 55.2% | [14] 68.6% | [15] 79.6% | [16] 74.1% | [17] 85.4% | [18] 87.4% | [19] 77.8%

CC(=O)[C@@H]1CC[C@]2(C(N)=O)CC[C@]3(C)[C@H](CC[C@@H]4[C@@]5(C)CCCNC(C)(C)[C@@H]5CC[C@]43C)[C@@H]12
inactive: [1] 93.7% | [2] 99.6% | [3] 96.3% | [4] 98.3% | [5] 86.2% | [6] 81.7% | [7] 107% | [8] 83.3% | [9] 88.9% | [10] 86.6% | [11] 91.6% | [12] 90% | [13] 106% | [14] 69.5% | [15] 80.2% | [16] 86.6% | [17] 90.1% | [18] 94.4% | [19] 77.5%

O=C1CC(=O)OC(c2ccc([N+](=O)[O-])cc2)O1
active: [7] -65.5% | [9] -73.8% | [10] -31% | [12] -36.6% | [13] -3.22% | [14] -91% | [15] 4.85% | [17] -69.9% | [18] -23.6% | [19] -64.4%
inactive: [1] 43.6% | [2] 34.8% | [3] 51.7% | [4] 26.5% | [5] 35.6% | [6] 36.9% | [8] 33.6% | [11] 13.9% | [16] 70.3%

COc1cc2cc(Oc3cccc(NC(=O)Nc4cc(C(F)(F)F)cc(C(F)(F)F)c4)c3)c(C)nc2cc1OC
inactive: [3] 14.9% | [11] 19.5% | [15] 15.3%
active: [1] 2.28% | [2] -10.2% | [4] -54.1% | [5] 7% | [6] -25.4% | [7] -33.4% | [8] 5.93% | [9] -16.6% | [10] -81.2% | [12] -3.13% | [13] -36.1% | [14] -24.5% | [16] -59.2% | [17] -40.9% | [18] -4.68% | [19] 9.04%

O=C1Nc2cc(Cl)ccc2/C1=C\c1c(-c2ccc(F)cc2)nc2ccccn12
active: [1] -20.4% | [2] 7.11% | [4] 3.44% | [5] 0.0437% | [7] -51.5% | [9] 7.55% | [10] -33.1% | [11] -17.9% | [14] -23.8% | [16] -58.2% | [17] -26.4%
inactive: [3] 39.5% | [6] 69.8% | [8] 33.5% | [12] 41.4% | [13] 50.3% | [15] 20% | [18] 68.7%

OCc1cnc2ccccc2c1NC1CCCCCC1
inactive: [1] 77.4% | [2] 80.4% | [3] 89.3% | [4] 95.8% | [5] 93.1% | [6] 83.6% | [7] 61.7% | [8] 84.6% | [9] 101% | [10] 110% | [11] 97.7% | [12] 102% | [13] 81.3% | [14] 103% | [15] 101% | [16] 86.4% | [17] 102% | [18] 94.5% | [19] 91.4%

COc1ccc2c(c1)oc1c(C)c3c(c(C)c12)C(=O)N(N)C3=O
inactive: [1] 50.4% | [3] 32.3% | [4] 14.8% | [6] 29% | [7] 49.5% | [8] 24.1% | [10] 39.5% | [11] 27.9% | [14] 28.5% | [15] 39.8% | [16] 12% | [18] 40.5% | [19] 13.9%
active: [2] -11.6% | [5] 8% | [9] -39.6% | [12] -5.47% | [13] -4.83% | [17] -6.28%

COc1ccc(/C=C/c2nc(Nc3ccc(S(=O)(=O)Nc4cc(C)on4)cc3)c3ccccc3n2)cc1
inactive: [1] 81.3% | [2] 65.9% | [3] 37.3% | [4] 57.7% | [5] 53.9% | [6] 46% | [7] 63.5% | [8] 39.1% | [9] 87.9% | [10] 48.6% | [11] 77.3% | [12] 112% | [13] 62.1% | [14] 113% | [15] 76.4% | [16] 54.6% | [17] 88.7% | [18] 77.5% | [19] 39.9%

O=c1c2c(c(=O)n1O)c1c3ccc[nH]c3nc1c1nc3[nH]cccc3c12
inactive: [1] 86.7% | [2] 87.1% | [3] 91% | [4] 83% | [5] 93.1% | [6] 80.1% | [7] 55% | [8] 79.4% | [9] 87.5% | [10] 94.9% | [11] 95.4% | [12] 84.3% | [13] 77.4% | [14] 87% | [15] 71.7% | [16] 96% | [17] 83.9% | [18] 85.4% | [19] 94%

C=C(C)[C@@H]1CC[C@]2(C(=O)N3CCN(C)CC3)CC[C@]3(C)[C@H](CC[C@@H]4[C@@]5(C)CC[C@H](O)C(C)(C)[C@@H]5CC[C@]43C)[C@@H]12
active: [1] -14.5% | [5] -69.5% | [7] -89.6% | [8] -82.4% | [9] -95.1% | [10] -69.2% | [11] -57.3% | [12] -73.1% | [13] -63.4% | [14] -91.6% | [15] -74.8% | [16] -86.9% | [17] -74.3% | [18] -88.5% | [19] -86.4%
inactive: [2] 129% | [3] 10.4% | [4] 55.6% | [6] 14.5%

O=C(Nc1ncc(Cc2cc(Cl)ccc2Cl)s1)c1cccs1
inactive: [1] 71.6% | [2] 81% | [3] 62.7% | [4] 55.1% | [5] 33.8% | [6] 48.4% | [7] 43.9% | [8] 38.3% | [9] 78.3% | [10] 67.5% | [11] 81.1% | [12] 50% | [13] 79.8% | [14] 56% | [15] 74.9% | [16] 50.4% | [17] 73.9% | [18] 78.6% | [19] 42.9%

COc1ccc(/C=C/C(=O)Nc2cc(/C=C\c3cc(OC)c(OC)c(OC)c3)cc(OC)c2OC)cc1OC
active: [1] 0.824% | [7] -21.3% | [14] -5.89% | [16] 4.33% | [19] 5.78%
inactive: [2] 37.6% | [3] 42.3% | [4] 33.9% | [5] 17.5% | [6] 46.2% | [8] 40% | [9] 23% | [10] 11.2% | [11] 53.2% | [12] 32.8% | [13] 52% | [15] 31.5% | [17] 28.6% | [18] 50.7%
